# Sampled rows, rich in hits. Any-hit rate of the full collection: about 2.6%.
# PHOSPHO1 inh – blocks human PHOSPHO1 phosphatase activity. recombinant PHOSPHO1, absorbance phosphatase assay. inhibition, % at 13.3 µM. 1.1% of 290,000 active. AID 1565; in the data active means inhibition above about 60%
# Target sequence (Q8TCT1 whole entry, looked up): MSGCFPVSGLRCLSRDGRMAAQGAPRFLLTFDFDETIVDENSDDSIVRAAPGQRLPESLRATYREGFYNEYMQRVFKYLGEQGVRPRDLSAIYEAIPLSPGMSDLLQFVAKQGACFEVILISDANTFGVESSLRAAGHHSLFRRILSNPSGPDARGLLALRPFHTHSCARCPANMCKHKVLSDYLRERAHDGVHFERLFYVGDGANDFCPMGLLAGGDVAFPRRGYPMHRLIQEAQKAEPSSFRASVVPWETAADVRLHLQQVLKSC
# eIF4H inh – inhibitors of RNA binding by human eIF4H. Q15056. eIF4H fluorescence polarization binding assay. inhibition, % at 35 µM. 0.94% of 290,000 active. AID 2012;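 further: calls also rest on retests at 20 µM and on dose response follow-up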
# CRFBP-R2 block – blocks CRF-induced signaling of the CRF-BP/CRF-R2 complex. HEK293 CRF-R2/CRF-BP, CRF-induced calcium fluorescence. inhibition, % at 11.8 µM. 0.59% of 350,000 active;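 active means inhibition of the ligand-induced calcium signal above about 50% at the single tested concentration, limit read from the data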
# PABP FP inh – blocks human PABP binding to poly(A) RNA; fluorescence polarization; inhibition, % at 35 µM; 1% of 290,000 active; AID 2014;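 further: calls also rest on retests at 20 µM and on dose response follow-up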
# PABP1 MLLE inh – inhibitors of microRNA-mediated deadenylation, human PABP1 MLLE binding; P11940; GST-MLLE / FITC-PAM2 fluorescence polarization; inhibition, % at 20 µM; 0.36% of 360,000 active; AID 588489; in the data active means inhibition above about 35%, passing the limit was not always enough;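 further: plate controls were DMSO wells with GST-MLLE for no effect and wells lacking GST-MLLE protein for full effect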
# * hit, by the source's call; ? = inconclusive; . = no result given; + = active, no number. Unless noted, how the calls were made is not given here.
SMILES,PHOSPHO1 inh,eIF4H inh,CRFBP-R2 block,PABP FP inh,PABP1 MLLE inh
COc1ccc(C(CC(=O)N2CCCC2)c2c(OC)cc(OC)c3c(-c4ccccc4)cc(=O)oc23)cc1 (stereo not drawn),39.7,87.4*,12.1,28.4,-1.4
CC(C)C(NC(=O)OCc1ccccc1)C(=O)NC(Cc1c[nH]c2ccccc12)C(=O)O (stereo not drawn),.,.,.,.,-4.3
CCCN(CCC)S(=O)(=O)c1cccc(C(=O)Nc2ccc3c(c2)OCO3)c1,10.8,-2.1,-22.6,-1.0,-13.8
Oc1[nH]c(=S)sc1/C=C1\C(c2ccccc2)=Nc2ccccc21,-30.7,56.9*,-29.0,6.7,-138.0
O=C(O)C1Nc2c(O)cccc2C2C=CCC12 (stereo not drawn),-5.8,99.3*,14.0,6.4,-1.0
O=C(CSc1nn(-c2ccccc2)c(=S)s1)NC(=O)NCc1ccco1,78.0*,9.1,-3.8,14.5,-76.3
COc1ccc(NC(=O)NNC(=O)CCc2ccc(O)c(O)c2)cc1OC,32.7,56.8*,-21.1,17.1,-6.4
Cc1ccc2cccc(OC(=O)c3c(F)cccc3Cl)c2n1,.,.,.,.,8.6
COC(=O)CSC1=NS(=O)(=O)c2ccccc21,-4.0,-0.4,91.6*,1.7,31.7
CCOCC(=O)Nc1cc(S(=O)(=O)N2CCOCC2)ccc1N1CCCCC1,74.9*,-10.7,7.9,5.6,11.9
COC(=O)c1sc(-c2ccc(Cl)cc2)cc1NC(=O)CSCC(=O)O,17.7,-5.6,26.3,4.6,7.5
N#C/C(=C\c1sc(N2CCOCC2)nc1-c1ccccc1)C(=O)Nc1cccc2ccccc12,-9.8,55.0*,.,+,.
CCN(CC)c1ccc(/C=C2\CCC(/C=C(\C#N)C(=O)Nc3ccccc3F)=C2N2CCOCC2)cc1,-8.6,61.3*,0.5,1.4,-77.8
Cc1nc2c(-c3ccccc3)c(C)nn2c(N)c1-c1ccccc1,-16.7,-8.2,-12.8,-9.4,4.3
O=C1NCCCCC1NS(=O)(=O)c1ccccc1 (stereo not drawn),24.8,-4.6,-1.5,-5.2,-9.3
C[C@@H]1CN([C@H](C)CO)C(=O)CCCn2nncc2CO[C@@H]1CN(C)C(=O)NC1CCCCC1,.,.,-6.0,.,13.9
CNC(=O)C1CN(C(=O)c2nn(Cc3ccccc3)c(=O)c3ccccc23)c2ccccc2O1 (stereo not drawn),.,.,-13.9,.,-19.3
COc1cc(OC)c(-c2nn3c(-c4ccco4)nnc3s2)cc1OC,19.4,75.4*,26.7,17.0,2.7
CC(/C=C/c1ccccc1)=N/NC(=O)CNC(=O)c1ccc2c(c1)OCO2,20.2,-0.6,72.4*,-13.1,-8.8
O=C(O)c1cc(S(=O)(=O)Nc2ccc3oc(=O)sc3c2)ccc1O,63.2*,3.5,-5.2,5.1,.
Cc1ccc(S(=O)(=O)NNC(=S)Nc2cccc(F)c2)cc1,-3.1,-0.7,92.6*,-2.9,3.9
O=C(NN=C1CCN(Cc2ccccc2)CC1)c1ccccc1O,-12.7,-7.0,1.6,-3.9,3.4
CCCCCC(=O)N1CC2(CC(c3cccc(NC(=O)[C@@H]4CCC(=O)N4)c3)=NO2)C[C@@H]1C(N)=O (stereo partly drawn),35.3,5.3,5.5,9.1,0.3
CCOc1ccc(-c2nc(N)ncc2Oc2ccccc2Br)c(O)c1,-13.6,2.1,4.3,2.3,2.3
COc1cccc(NC(=O)COC(=O)c2ccccc2C(=O)N2CCN(c3ccccc3)CC2)c1,35.9,14.5,68.6*,-2.0,5.1
SMILES,PHOSPHO1 inh,eIF4H inh,CRFBP-R2 block,PABP FP inh,PABP1 MLLE inh
Cc1c(C(=O)O)cccc1-c1ccc(/C=C2/NC(=O)N(c3ccccc3)C2=O)o1,32.8,9.2,-35.5,10.7,6.1
CC/C(=C/c1sc2ccc(C)cc2[n+]1CCCS(=O)(=O)[O-])SC,-33.9,-0.4,24.7,-17.2,.
O=C1OC2(CCCC2)OC(=O)C1=Cc1c[nH]c2ccccc12,-3.4,?,-3.4,109.1*,-15.3
COC(=O)C1=C(C)N(Cc2ccccc2)C(=S)N[C@H]1c1cccc(F)c1,-1.7,-2.8,55.4*,-4.9,-50.4
N#C/C(=C/c1ccc(OCc2ccc(C(=O)O)cc2)cc1)C(=O)Nc1ccccc1,-6.4,20.8,-14.2,51.2*,-129.6
CSc1ccc(/C=C(/NC(=O)c2ccc(C)cc2)C(=O)Nc2cccc(F)c2)cc1,-12.0,7.1,136.9*,4.7,-5.3
O=C(COC(=O)c1ccccc1C(=O)N1CCN(c2ccccc2)CC1)Nc1ccccc1,24.3,20.0,-12.9,-8.7,11.7
COc1ccc(OCC(=O)Nc2ccccc2C(=O)N2CCOCC2)cc1,-5.1,+,4.0,90.3*,-11.2
NCC[C@H](O)C(=O)N[C@@H]1C[C@H](N)[C@@H](O[C@H]2O[C@H](CN)[C@@H](O)[C@H](O)[C@H]2O)[C@H](O)[C@H]1O[C@H]1O[C@H](CO)[C@@H](O)[C@H](N)[C@H]1O,15.8,-5.5,64.3*,-0.5,-13.1
COc1ccc(N2C(=O)N3[C@@H]4c5ccccc5OC[C@@H]4[C@@H](c4ccccc4)[C@@]3(C)C2=O)cc1,.,.,0.4,.,-7.8
O=C(Nc1cc(Cl)cc2c1-c1ccc(Cl)cc1C2O)C(Cl)Cl (stereo not drawn),.,.,2.2,.,-0.7
CC1(C(=O)NS(C)(=O)=O)CCN1C(=O)C/C=C/c1ccccc1 (stereo not drawn),.,.,.,.,8.3
CC(=O)Nc1ccc(NC(=O)c2nc(S(=O)(=O)Cc3cccc(C)c3)ncc2Cl)cc1,27.6,-7.6,72.8*,5.7,17.8
Cn1nc(C(C)(C)C)cc1C(=O)Sc1cccc(Br)c1,36.4,-2.3,-7.5,-1.4,44.1*
Cc1cnc(CNC(=O)c2csc([C@@H]3O[C@H](CO)[C@H](O)[C@H](O)[C@H]3O)n2)cn1,.,.,.,.,0.6
O=S(=O)(O)c1ccc(O)c2cc(Nc3ccccc3)ccc12,.,.,0.3,.,44.6*
CCOC(=S)N/C(=N\S(C)(=O)=O)c1ccccc1,58.5,-8.1,3.8,-5.8,38.6*
Cc1ccc(OCc2n[nH]c(=S)n2C2CCCCC2)cc1,90.6*,-9.4,-49.4,-12.0,-6.0
CC(C)CC1NC(=O)c2cc3ccccc3cc2-n2c1nc1cc(Cl)ccc1c2=O (stereo not drawn),.,.,-34.0,.,4.8
Cc1cc(=O)n(C(C)c2ccccc2)n1C(C)c1ccccc1 (stereo not drawn),.,.,25.9,.,-4.4
COc1ccc(/C=C/C(=O)Nc2cc(S(=O)(=O)N3CCOCC3)ccc2N2CCCC2)cc1OC,8.8,-3.2,1.7,2.5,2.1
CCc1nnc(NC(=O)CSc2nnc(CSc3nc(C)cc(C)n3)o2)s1,94.0*,-2.6,-18.4,-13.2,-22.6
N#CC1=C(N)C(C#N)(C#N)C(c2cccnc2)C2CN(C(=O)OCc3ccccc3)CC=C12 (stereo not drawn),-10.8,65.8*,-33.0,-0.3,20.9
CCOC(=O)N1CCN(c2c(F)cc3[nH]c(=S)[nH]c3c2Br)CC1,71.4*,-3.9,-16.8,1.9,1.4
CCC(C)COC(=O)C(C#N)c1nc2ccccc2nc1N1CCCCC1 (stereo not drawn),9.6,-0.7,-12.2,11.6,-17.2
SMILES,PHOSPHO1 inh,eIF4H inh,CRFBP-R2 block,PABP FP inh,PABP1 MLLE inh
c1cc(-c2ccsc2)n2ccnc2c1,.,.,.,.,7.1
Cc1nc(C)c(-c2csc(Nc3ccccn3)n2)s1,26.5,-6.5,-0.1,-9.2,-3.5
CC(=O)NCCn1c(C)cc2ccccc21,-2.3,93.8*,1.2,92.6*,26.5
CC(C(=O)NCCCc1ccccc1)n1cccc1C(=O)c1ccccc1 (stereo not drawn),69.7*,.,29.9,.,-12.5
CNC(=O)C1CC(=O)N(c2ccc(OCC(=O)Nc3ccc(F)cc3)cc2)C1 (stereo not drawn),.,.,-5.8,.,17.1
COc1ccc(C(=O)N/C(=C\c2ccc(Cl)cc2)C(=O)NCc2ccncc2)cc1,.,.,-0.7,.,0.9

# Bioassay records deposited in PubChem by Sanford-Burnham Center for Chemical Genomics.
